Experimental data taken from PubChem BioAssay.
The source made the active and inactive calls.

Experiments:
[1] = system: Wnt5a (protein binding on small-molecule microarray); assay: Wnt5a binders on small-molecule microarray, primary screen, biophysical, 635/667 nm fluorescence (AID 1142); settings: 635 nm fluorescence, higher = more signal;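 also: fluorescence read at 667 nm with signal to noise per printed feature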
[2] = cell viability in Huh7 cells, primary screen, cytotoxicity control for HCV replication inhibitor project, CellTiter-Glo luminescence, basal, 48 h (AID 1143); settings: Huh7 HCV replicon, higher = more signal, called active from +8 up or from −8 down;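 also: Huh7 hepatoma cells carrying a hepatitis C replication reporter with no stimulus; test concentration not given here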
[3] = CREB reporter modulators without forskolin, primary screen, cell-based, PC12, CRE-LacZ reporter, unstimulated (AID 1145); settings: no forskolin, luminescence, 4.5 h, higher = more signal, called active from +8 up or from −8 down
[4] = CREB reporter modulators under forskolin, primary screen, cell-based, PC12, CRE-LacZ reporter, forskolin-stimulated (AID 1146); settings: luminescence, 4.5 h, higher = more signal, called active from +8 up or from −8 down;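 also: PC12 cells with 6xCRE LacZ reporter stimulated by forskolin 10 µM; beta-galactosidase reporter signal reflecting CREB driven transcription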
[5] = target: Streptavidin (Streptomyces avidinii) (UniProt P22629); assay: streptavidin binders on small-molecule microarray, primary screen, artefact control for SMM compound annotation, biophysical, 635/667 nm fluorescence (AID 1147); settings: streptavidin binding, higher = more signal;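 also: signal reflects streptavidin binding to arrayed compounds as a control protein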
Streptavidin (Streptomyces avidinii), sequence (P22629 whole entry, looked up): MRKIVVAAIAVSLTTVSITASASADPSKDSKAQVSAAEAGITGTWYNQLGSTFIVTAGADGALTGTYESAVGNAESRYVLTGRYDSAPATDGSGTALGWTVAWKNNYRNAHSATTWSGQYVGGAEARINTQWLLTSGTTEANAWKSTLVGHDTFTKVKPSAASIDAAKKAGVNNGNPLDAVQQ

[6] = small-molecule binders of probe aInhba, primary screen, biochemical, small-molecule microarray, 635/667 nm fluorescence (AID 1148); settings: higher = more signal;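 also: score merges 667nm spot fluorescence with signal-to-noise for antibody binding to printed compounds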
[7] = target: Torsin-1A (Homo sapiens) (UniProt O14656); assay: torsin A binders from cell lysate, primary screen, small-molecule microarray, wild-type, 635/667 nm (AID 1149); settings: COS7 hTOR1A-WT lysate, 635 nm fluorescence, higher = more signal
Torsin-1A (Homo sapiens), sequence (O14656 whole entry, looked up): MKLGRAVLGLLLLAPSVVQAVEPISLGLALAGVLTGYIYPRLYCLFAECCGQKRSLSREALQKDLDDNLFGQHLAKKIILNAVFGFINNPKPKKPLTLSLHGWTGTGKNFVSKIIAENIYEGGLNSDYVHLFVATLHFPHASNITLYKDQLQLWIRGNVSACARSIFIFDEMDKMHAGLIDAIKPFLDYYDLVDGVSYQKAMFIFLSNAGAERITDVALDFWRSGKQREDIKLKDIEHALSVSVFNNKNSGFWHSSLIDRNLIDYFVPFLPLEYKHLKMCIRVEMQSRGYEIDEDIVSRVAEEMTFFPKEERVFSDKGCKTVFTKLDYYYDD

[8] = target: Torsin-1A (Homo sapiens) (UniProt O14656); assay: small-molecule binders of mutant TOR1A in lysate, primary screen, cell lysate, small-molecule microarray, COS7 lysate, 635/667 nm fluorescence (AID 1150); settings: COS7 hTOR1A mutant lysate, 635 nm fluorescence, higher = more signal;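 also: score pools 667 nm emission and signal to noise measuring lysate protein binding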
[9] = system: Sonic hedgehog protein (Shh); assay: small-molecule binders of Shh protein, primary screen, biochemical, small-molecule microarray, 635/667 nm fluorescence (AID 1151); settings: small-molecule microarray binding, 635 nm fluorescence; higher = more signal;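 also: Shh protein binding to compounds spotted on small-molecule microarray slides; score combines spot fluorescence intensity with signal-to-noise across triplicate slides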
[10] = E. coli DRC41 culture turbidity changes, primary screen, E. coli filamentation inducer project, strain DRC41, OD650, 48 h (AID 1152);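 also: E. coli MC1000 strain DRC41 lacking acrAB efflux pump and sulA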; settings: E. coli DRC41 (acrAB sulA), higher = more signal, called active from +8 up or from −8 down
[11] = small-molecule binders of probe aLefty1, primary screen, biochemical, small-molecule microarray, 635/667 nm fluorescence (AID 1153); settings: higher = more signal;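 also: score merges spot fluorescence with signal-to-noise ratio from the scanned slide images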
[12] = PSAC antagonists in infected red cells, primary screen, cell-based, P. falciparum Indochina, OD700, 1 h (AID 1154); settings: P. falciparum Indochina infected RBC osmotic lysis, higher = more signal, called active from +8 up or from −8 down
[13] = PSAC antagonists in infected red cells, primary screen, cell-based, P. falciparum Indochina, OD700, 2 h (AID 1155);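 also: lysis reports solute entry through the parasite surface anion channel PSAC; channel blockers reduce lysis of infected cells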; settings: P. falciparum Indochina infected erythrocytes, osmotic lysis OD700; higher = more signal, called active from +8 up or from −8 down
[14] = osmotic lysis modulators in infected erythrocytes, primary screen, PSAC antagonist project, cell-based, P. falciparum Indochina, OD700, 3 h (AID 1156); settings: higher = more signal, called active from +8 up or from −8 down
[15] = PSAC antagonists in infected red cells, primary screen, cell-based, P. falciparum Indochina, OD700, 18 h (AID 1157); settings: P. falciparum Indochina infected erythrocytes, osmotic lysis OD700, 18 h; higher = more signal, called active from +8 up or from −8 down
[16] = modulators of S6 phosphorylation in cells, primary screen, cell-based, A549, cytoblot, luminescence, serum-stimulated (AID 1158); settings: A549 phospho-S6 cytoblot, 5 h, higher = more signal;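 also: serum-stimulated A549 lung adenocarcinoma cells; signal is phosphorylated S6 detected by cytoblot immunostaining with HRP secondary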
[17] = target: NADPH oxidase 2 (Homo sapiens) (UniProt P04839); assay: NOX2-dependent H2O2 signal modulators, primary screen, NOX inhibitor project, cell-based, HEK293-NOX2, PMA-stimulated, Amplex Red fluorescence (AID 1159); settings: 45 min, higher = more signal, called active from +8 up or from −8 down; also: test concentration not given here
NADPH oxidase 2 (Homo sapiens), sequence (P04839 whole entry, looked up): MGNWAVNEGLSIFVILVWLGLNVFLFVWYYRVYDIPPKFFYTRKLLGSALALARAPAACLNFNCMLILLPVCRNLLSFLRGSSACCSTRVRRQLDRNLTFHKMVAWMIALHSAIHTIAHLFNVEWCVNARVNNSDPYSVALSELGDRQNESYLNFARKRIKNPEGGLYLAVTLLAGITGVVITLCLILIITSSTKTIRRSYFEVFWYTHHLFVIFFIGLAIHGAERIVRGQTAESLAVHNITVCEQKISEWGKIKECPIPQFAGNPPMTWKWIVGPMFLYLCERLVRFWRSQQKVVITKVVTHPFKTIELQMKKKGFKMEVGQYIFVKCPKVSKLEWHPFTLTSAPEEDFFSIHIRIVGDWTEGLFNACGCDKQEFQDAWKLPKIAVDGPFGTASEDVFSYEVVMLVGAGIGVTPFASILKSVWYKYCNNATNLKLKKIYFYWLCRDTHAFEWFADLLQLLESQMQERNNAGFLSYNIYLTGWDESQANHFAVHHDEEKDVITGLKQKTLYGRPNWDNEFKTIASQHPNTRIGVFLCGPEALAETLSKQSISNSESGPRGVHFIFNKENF

[18] = target: NADPH oxidase 4 (Homo sapiens) (UniProt Q9NPH5); assay: NOX4-dependent H2O2 signal modulators, primary screen, NOX inhibitor project, cell-based, HEK293-NOX4, tetracycline-induced, Amplex Red fluorescence (AID 1160); settings: 45 min, higher = more signal, called active from +8 up or from −8 down
NADPH oxidase 4 (Homo sapiens), sequence (Q9NPH5 whole entry, looked up): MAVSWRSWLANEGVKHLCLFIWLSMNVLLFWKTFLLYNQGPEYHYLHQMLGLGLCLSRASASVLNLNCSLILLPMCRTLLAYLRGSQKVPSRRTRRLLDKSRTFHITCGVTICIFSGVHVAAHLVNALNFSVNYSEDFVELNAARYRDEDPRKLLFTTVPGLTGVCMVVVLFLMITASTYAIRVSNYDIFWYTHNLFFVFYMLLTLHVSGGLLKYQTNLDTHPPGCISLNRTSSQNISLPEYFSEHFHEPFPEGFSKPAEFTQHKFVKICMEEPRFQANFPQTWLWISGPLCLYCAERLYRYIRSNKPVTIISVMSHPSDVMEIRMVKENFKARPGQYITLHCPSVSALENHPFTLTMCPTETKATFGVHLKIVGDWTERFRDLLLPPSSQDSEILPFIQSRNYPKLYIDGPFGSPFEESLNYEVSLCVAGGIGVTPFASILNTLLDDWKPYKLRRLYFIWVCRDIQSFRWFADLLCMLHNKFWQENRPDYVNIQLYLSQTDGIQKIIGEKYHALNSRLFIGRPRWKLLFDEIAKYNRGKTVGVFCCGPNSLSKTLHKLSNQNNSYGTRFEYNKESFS

[19] = target: NADPH oxidase 5 (Homo sapiens) (UniProt Q96PH1); assay: NOX5-dependent H2O2 signal modulators, primary screen, NOX inhibitor project, cell-based, HEK293-NOX5, Amplex Red fluorescence (AID 1161); settings: HEK293-NOX5, ionomycin, 45 min, higher = more signal
NADPH oxidase 5 (Homo sapiens), sequence (Q96PH1 whole entry, looked up): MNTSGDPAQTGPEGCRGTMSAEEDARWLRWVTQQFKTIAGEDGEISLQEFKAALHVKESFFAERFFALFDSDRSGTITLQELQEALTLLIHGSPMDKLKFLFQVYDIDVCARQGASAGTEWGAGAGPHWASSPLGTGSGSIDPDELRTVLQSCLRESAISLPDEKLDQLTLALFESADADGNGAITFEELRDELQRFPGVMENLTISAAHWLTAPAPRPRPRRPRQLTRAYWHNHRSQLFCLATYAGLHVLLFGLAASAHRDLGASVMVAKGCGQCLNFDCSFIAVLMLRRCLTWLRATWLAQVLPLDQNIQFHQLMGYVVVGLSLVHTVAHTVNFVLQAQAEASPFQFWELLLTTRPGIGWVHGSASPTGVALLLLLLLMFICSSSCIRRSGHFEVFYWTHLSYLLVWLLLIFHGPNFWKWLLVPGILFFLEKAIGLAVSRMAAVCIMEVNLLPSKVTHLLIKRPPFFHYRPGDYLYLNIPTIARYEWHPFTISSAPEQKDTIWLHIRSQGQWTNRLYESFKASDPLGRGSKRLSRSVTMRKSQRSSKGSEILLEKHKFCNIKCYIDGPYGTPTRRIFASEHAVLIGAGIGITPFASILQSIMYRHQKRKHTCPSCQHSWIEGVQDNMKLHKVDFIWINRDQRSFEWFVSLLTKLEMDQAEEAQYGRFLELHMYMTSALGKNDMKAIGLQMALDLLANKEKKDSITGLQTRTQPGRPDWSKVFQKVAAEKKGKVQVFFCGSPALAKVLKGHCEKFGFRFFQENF

| Compound | composite z-score [1] | z-score [2] | z-score [3] | z-score [4] | composite z-score [5] | composite z-score [6] | composite z-score [7] | composite z-score [8] | composite z-score [9] | z-score [10] | composite z-score [11] | z-score [12] | z-score [13] | z-score [14] | z-score [15] | z-score [16] | z-score [17] | z-score [18] | z-score [19] |
| --- | --- | --- | --- | --- | --- | --- | --- | --- | --- | --- | --- | --- | --- | --- | --- | --- | --- | --- | --- |
| COc1ccc(CCNC(=O)[C@@]2(c3ccc([N+](=O)[O-])cc3)CC(=O)N(C(C)C)[C@@H]2c2ccc(CO)cc2)cc1 | -0.326 | -3.13 (inactive) | 0.0909 (inactive) | -1.25 (inactive) | -0.698 | -0.255 | -1.09 | -0.87 | -0.775 | 1.6 (inactive) | -0.0353 | 4.07 (inactive) | 0.208 (inactive) | 1.44 (inactive) | 0.621 (inactive) | 0.54 | 0.891 (inactive) | 0.433 (inactive) | 0.24 |
| CO[C@@H]1COC(=O)[C@H](C)NC(=O)CC=C[C@@H](C)[C@H](NS(=O)(=O)c2ccc(C)cc2)COC(=O)CC=C[C@@H]1C | 0.0543 | 0.189 (inactive) | -0.0234 (inactive) | -0.445 (inactive) | -0.193 | -0.145 | 0.56 | 0.252 | 0.0208 | 0.117 (inactive) | -0.15 | -0.697 (inactive) | -0.207 (inactive) | 0.0724 (inactive) | -0.0387 (inactive) | 0.225 | 0.564 (inactive) | 0.661 (inactive) | 0.661 |
| [N-]=[N+]=Nc1ccccc1C[C@@]1(C(=O)N2CCOCC2)N=C(c2ccc(OCCCO)cc2)O[C@@H]1c1ccccc1N=[N+]=[N-] | 0.372 | -5.17 (inactive) | 2.75 (inactive) | -1.37 (inactive) | 0.955 | 0.0982 | 0.644 | 0.407 | 0.174 | 1.94 (inactive) | 0.241 | 29.9 (active) | 27.6 (active) | 3.13 (inactive) | 4.27 (inactive) | 2.07 | 0.781 (inactive) | 0.516 (inactive) | -0.745 |
| O=C(NCc1ccccc1)[C@@]1(CCS(=O)(=O)c2ccccc2)COC(c2ccc(OCCCO)cc2)=N1 | 0.23 | -3.07 (inactive) | -0.137 (inactive) | -2.67 (inactive) | 2 | 0.281 | 0.911 | 0.576 | 0.331 | 2.13 (inactive) | 0.715 | 30.4 (active) | 25.8 (active) | 3.7 (inactive) | 5.53 (inactive) | 2.54 | -2.26 (inactive) | -0.0883 (inactive) | -2.24 |
